Data on six compounds can be found in PubChem BioAssay.

Values joined by “and” are separate entries in the source; they are usually repeats but may differ in a detail not shown here. Equal values may be shown once. Records with an inconclusive call do not appear. Active and inactive are the calls of the source.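 Rule for the calls, unless noted: active = normalized viability below 100% at a tested concentration; inactive = the rest.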

A short description of assay [1]: drug combination growth inhibition, ovarian cancer – cell-based, oncology-focused library, rucaparib conditional, profiling panel (AID 1508598). The following applies: patient-derived ovarian cancer cells, CellTiter-Glo viability, 144 h, stronger effect = lower value.
A short description of assay [2]: galactose survival enhancers in mitochondrial complex I cybrids – cell-based, galactose medium, ATP luminescence, primary screen (AID 1645843;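 active = z-score of at least 1.8 in each of two replicates, scored against plate mean and spread of sample wells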;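 note: positive z means more ATP and so rescue of galactose-driven cybrid death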). The following applies: complex I mutant cybrid cells, 72 h, stronger effect = higher value.
The nature of assay [3]: P. berghei load reduction in hepatocytes – cell-based, HepG2, luciferase luminescence, HepG2 viability, primary screen (AID 624349; in the data active = parasite load remaining mostly below about 12%, no sharp cut-off; inactive = mostly above about 10%;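 note: 100% = mean of DMSO negative control wells on the same plate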). The following applies: P. berghei liver stage in HepG2, luciferase luminescence, concentration not given here; parasite load remaining: stronger effect = lower value; viability: measured here: HepG2 viability without parasites.
Assay [4] has as its system Aerobactin synthetase IucA (Klebsiella pneumoniae). The experiment in a line: inhibition of K. pneumoniae IucA enzyme – biochemical, Tocris library, absorbance (AID 1345561; call rule not given here;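 note: 100% = enzyme without compound and 0% = no enzyme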). The conditions noted are these: purified IucA enzyme assay, absorbance (OD) read-out; stronger effect = lower value;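 tested at 8 µM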.
The nature of assay [5]: viability loss with induced miR-34 in A549 – imaging, A549 dox-inducible miR-34, nuclei and caspase counts, primary screen (AID 1347080;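 active = compounds whose cell count with miR-34 switched on is under 0.7 times the count with it off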). The following applies: A549 miR-34 inducible, Hoechst nuclei count, 48 h.
A short description of assay [6]: viability loss in pontine glioma line – cell-based, SU-DIPG-XXV, MIPE5.0, CellTiter-Glo, qHTS, dose response (AID 1347065; cut-off not given, nearly all actives have AC50 up to about 26 µM;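 note: cells exposed to compound for 48 hours before ATP readout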). The following applies: CellTiter-Glo ATP luminescence. In general terms: In ATP-based viability assays light output follows the ATP content of the culture.
A short description of assay [7]: JHH-DIPG-1 glioma cell viability, MIPE5.0 library, CellTiter-Glo luminescence, qHTS (AID 1347067; cut-off not given, nearly all actives have AC50 up to about 26 µM;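 note: cells exposed to compound for 48 hours before readout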). The conditions noted are these: JHH-DIPG-1 glioma viability, CellTiter-Glo ATP luminescence.
Assay [8] is described as follows: growth inhibition of DIPG cells – cell-based, MIPE5.0 library, qHTS (AID 1347068; cut-off not given, nearly all actives have IC50 up to about 30 µM;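 for IC50: cells exposed to compound for 48 hours before viability readout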). The following applies: SU-DIPG-XXV viability. A general note: Quantitative high-throughput screening tests each substance at several concentrations.
The nature of assay [9]: growth inhibition of DIPG cells – cell-based, MIPE4.0 library, CellTiter-Glo luminescence, qHTS (AID 1347066; cut-off not given, nearly all actives have AC50 up to about 30 µM;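 note: cells exposed to compound for 48 hours before readout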). The conditions noted are these: SU-DIPG-VI viability, CellTiter-Glo ATP luminescence.
Assay [10] can be described thus: compounds altering HSF1 focus formation in cells – imaging, Selleck Cancer Library (AID 1347162; in the data active = plate-normalised HSF1 focus index below about 0.46). The conditions noted are these: human cells, HSF1 nuclear foci imaging, at 10 µM; SSMD: measured here: HSF1 foci SSMD mean; cell count: measured here: cell number; plate-normalised HSF1 focus index: stronger effect = lower value.
Assay [11] is described as follows: viability loss in pontine glioma line – cell-based, JHH-DIPG-1, MIPE4.0, CellTiter-Glo, qHTS, dose response (AID 1347062; cut-off not given, nearly all actives have AC50 up to about 27 µM). The conditions noted are these: JHH-DIPG-1 viability, CellTiter-Glo ATP luminescence.
A short description of assay [12]: viability loss in pontine glioma line – cell-based, SU-DIPG-XIII, MIPE4.0, CellTiter-Glo, qHTS, dose response (AID 1347061; cut-off not given, nearly all actives have AC50 up to about 37 µM;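 note: cells exposed to compound for 48 hours before readout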). The conditions noted are these: CellTiter-Glo ATP luminescence.
The nature of assay [13]: viability loss in pontine glioma line – cell-based, SU-DIPG-XIII, MIPE5.0, CellTiter-Glo, qHTS, dose response (AID 1347064; cut-off not given, nearly all actives have AC50 up to about 23 µM;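 note: cells exposed to compound for 48 hours before the viability read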). The following applies: CellTiter-Glo ATP luminescence.
The mark [14] stands for this setting: stronger effect = lower value, cell number ratio, induced over uninduced.
[15] abbreviates: measured here: relative caspase fold change +Dox/-Dox.
Where [16] appears, read: measured here: total cells with miR-34 induction, stronger effect = lower value.
The mark [17] stands for this setting: measured here: total cells without miR-34 induction.

A word on the viability: it is a read-out of living cells in per cent, often relative to untreated cells. For the compound `C[C@@H](N)C1CCC(C(=O)Nc2ccncc2)CC1` (some centres not stated), the viability was 112% (inactive) in assay [1] (at 0.0195 µM, OCI-C5x cells, without rucaparib); 89.2% (active) in assay [1] (at 0.0195 µM, OCI-P5x cells, with rucaparib 20 µM, 100% = cells with rucaparib alone); 102% (inactive) in assay [1] (at 0.0195 µM, OCI-P5x cells, without rucaparib); 113% (inactive) in assay [1] (at 0.0781 µM, OCI-C5x cells, with rucaparib 10 µM, 100% = cells with rucaparib alone); 107% (inactive) in [1] (at 0.0781 µM, OCI-C5x cells, without rucaparib); 96.5% (active) in [1] (at 0.0781 µM, OCI-P5x cells, with rucaparib 20 µM, 100% = cells with rucaparib alone). Further, the viability in assay [1] (at 0.0781 µM, OCI-P5x cells, without rucaparib) is 102% (inactive); in [1] (at 0.313 µM, OCI-C5x cells, with rucaparib 10 µM, 100% = cells with rucaparib alone), 106% (inactive); in [1] (at 0.313 µM, OCI-C5x cells, without rucaparib), 120% (inactive); in [1] (at 0.313 µM, OCI-P5x cells, with rucaparib 20 µM, 100% = cells with rucaparib alone), 99.7% (active); in assay [1] (at 0.313 µM, OCI-P5x cells, without rucaparib), 97.9% (active); in [1] (at 1.25 µM, OCI-C5x cells, with rucaparib 10 µM, 100% = cells with rucaparib alone), 117% (inactive). The viability is 113% (inactive) in assay [1] (at 1.25 µM, OCI-C5x cells, without rucaparib); 106% (inactive) in [1] (at 1.25 µM, OCI-P5x cells, with rucaparib 20 µM, 100% = cells with rucaparib alone); 102% (inactive) in assay [1] (at 1.25 µM, OCI-P5x cells, without rucaparib); 110% (inactive) in assay [1] (at 5 µM, OCI-C5x cells, with rucaparib 10 µM, 100% = cells with rucaparib alone); 107% (inactive) in assay [1] (at 5 µM, OCI-C5x cells, without rucaparib); 94.4% (active) in assay [1] (at 5 µM, OCI-P5x cells, with rucaparib 20 µM, 100% = cells with rucaparib alone). For the same compound, the viability in assay [1] (at 5 µM, OCI-P5x cells, without rucaparib) is 99.6% (active). Besides, the z-score in assay [2] is -0.445 (inactive).

What is called remaining activity is the signal under treatment as a percentage of the control signal. Turning to `O=Nc1c(-c2c(O)[nH]c3ccccc23)[nH]c2ccccc12`, the parasite load remaining in [3] was 33.5% (inactive). Also, the viability in assay [3] came out at 168%. Moreover, the remaining activity in assay [4] is 116% (inactive). For the same compound, the fold change was 1.02 (inactive) and 0.941 (inactive) and 1.27 (inactive) in assay [5] (setting [14]); 0.96 and 0.857 and 0.731 in assay [5] (setting [15]). Besides, the cell count was 1220 and 814 and 1460 in [5] (setting [16]); 1200 and 866 and 1140 in assay [5] (setting [17]). Further, the z-score in [2] was -1.48 (inactive) and -0.805 (inactive).

As usually defined, the IC50 is the concentration that inhibits the measured activity by half. As to `CCCC[C@@H](C=O)NC(=O)[C@H](CC(C)C)NC(=O)OCc1ccccc1`, the remaining activity in [4] is 86.3% (inactive). The compound was called inactive in assay [6] and in [7]. Moreover, the IC50 in assay [8] is 16.6 µM (active). Also, the fold change in assay [5] (setting [14]) is 0.927 (inactive) and 0.862 (inactive); in assay [5] (setting [15]), 1.01 and 0.983. The cell count was 6040 and 7590 in assay [5] (setting [16]); 6520 and 8800 in [5] (setting [17]). Also, the z-score in assay [2] is 2.31 (inactive).

Broadly, the AC50 is the concentration giving half of the maximal activity seen. As to `CC(C)C[C@@H](C(=O)N[C@H](C(=O)OC1CCCC1)c1ccccc1)[C@H](O)C(=O)NO`, in [4], the remaining activity was 125% (inactive). For the same compound, the AC50 in [9] is 23.5 µM (active). The compound was called inactive in assay [7]. The fold change in [5] (setting [14]) is 1 (inactive); in assay [5] (setting [15]), 1.24. The cell count was found to be 7280 in [5] (setting [16]), 7280 in [5] (setting [17]) and 6800 in assay [10]. The compound further had an SSMD in assay [10] of 3.49. Further, the plate-normalised HSF1 focus index in assay [10] was 1.19 (inactive). Also, in assay [2], the z-score was 0.875 (inactive).

Turning to `Nc1nccc(-c2ccc3noc(-c4ccc(Cl)cc4)c3c2)n1`, the parasite load remaining in assay [3] is 22.2% (inactive). The viability in assay [3] turned out to be 88.2%. For the same compound, the remaining activity in assay [4] is 127% (inactive). For the same compound, the compound was called inactive in assay [11] and in [9]. For the same compound, in assay [6], the AC50 was 20.9 µM (active). Moreover, the fold change in [5] (setting [14]) is 0.777 (inactive); in assay [5] (setting [15]), 2.19. Moreover, the values for the cell count in assay [5] (setting [16]), in assay [5] (setting [17]) and in assay [10] were 3770, 4860 and 7060, respectively. Further, the SSMD in assay [10] worked out at 3.12. Further, the plate-normalised HSF1 focus index in assay [10] is 1.19 (inactive). Also, the z-score in assay [2] is -0.05 (inactive).

For `Oc1cc(O)cc(/C=C/c2ccc(O)c(O)c2)c1`, the remaining activity in [4] is 112% (inactive). In addition, the compound was classed as inactive in assay [12] and in assay [8]. The AC50 in [13] is 20.9 µM (active); in [7] it was 16.6 µM (active). The fold change in [5] (setting [14]) was 1.12 (inactive) and 0.813 (inactive) and 0.863 (inactive); in assay [5] (setting [15]), 0.772 and 1.12 and 0.797. In addition, the cell count in assay [5] (setting [16]) was 9320 and 2290 and 7210; in assay [5] (setting [17]) it was 8350 and 2810. For the same compound, in [2], the z-score is -1.24 (inactive) and -0.7 (inactive).
